Here are results for 42 sequences from PMC10726135, “HNF4α isoforms regulate the circadian balance between carbohydrate and lipid metabolism in the liver”.

The full ranking holds about 18,000 sequences; the median of “log2 normalized intensity” is about 0.39, and the highest 2% start at about 6.6. Only a selection was taken, and the highest values are over-represented in it overall.

This test addresses T1, HNF4alpha2 (COS-7 nuclear extract) (Homo sapiens, UniProt P41235 1-474).
T1 sequence: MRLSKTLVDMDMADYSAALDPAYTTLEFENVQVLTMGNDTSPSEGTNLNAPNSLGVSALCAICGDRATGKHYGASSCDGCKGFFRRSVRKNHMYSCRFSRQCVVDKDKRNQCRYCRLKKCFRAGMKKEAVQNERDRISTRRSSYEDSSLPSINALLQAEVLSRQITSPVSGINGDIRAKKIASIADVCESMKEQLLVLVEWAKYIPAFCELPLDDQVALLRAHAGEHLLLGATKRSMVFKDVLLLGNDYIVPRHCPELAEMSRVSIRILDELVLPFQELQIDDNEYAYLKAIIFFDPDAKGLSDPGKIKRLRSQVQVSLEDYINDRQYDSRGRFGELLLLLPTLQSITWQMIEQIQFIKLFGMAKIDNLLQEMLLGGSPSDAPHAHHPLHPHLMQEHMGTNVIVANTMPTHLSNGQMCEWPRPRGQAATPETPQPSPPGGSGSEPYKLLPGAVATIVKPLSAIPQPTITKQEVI
As to the kind of experiment: protein-binding microarray; COS-7 nuclear extract on double-stranded Agilent 4x180k PBM; binding buffer, salt, pH and temperature not given in the material; high values mean tight binding. The following applies: chain copies: 2; label: 3' end of strand 1 on the slide; dsDNA, one strand shown. Put shortly:
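Nuclear extracts of COS-7 cells transiently transfected with a human HNF4α isoform were applied to a custom Agilent SurePrint G3 4x180k array bearing ~44,000 double-stranded ~60-nt test sequences, each in quadruplicate. The bound protein was imaged on an Agilent G2565CA scanner at 2-µm resolution. Binding signal is the normalized, background-corrected gProcessedSignal from Agilent software.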
In the case of “TCAGAGCAGGTGAACGACTTGACAAAGGTCGCCTAGGGAGATTAGAGTATCGGTCGA”, the binding signal amounted to 3.22 log2 normalized intensity.

Regarding “CTTTCTCCTCCCCTCCCCTCCCCCCACTCAGCCTAGGGAGATTAGAGTATCGGTCGA”, the binding signal came to 6.94 log2 normalized intensity. Consider “GGTCTCCTTGCCCCACCCCCCACCCCAGAAGCCTAGGGAGATTAGAGTATCGGTCGA”, for which the binding signal was 6.86 log2 normalized intensity. For “CCTGGCCATTTCTCAGGTTGTGTTTGCAGTGCCTAGGGAGATTAGAGTATCGGTCGA”, the binding signal stood at 1.53 log2 normalized intensity. Turning to “CCACTGGAGTCTTGTTTGTCAAGTTTGGTAGCCTAGGGAGATTAGAGTATCGGTCGA”, the binding signal is 1.81 log2 normalized intensity. Take “ATTTTCTCATCCCAGGGATAATGATAAAGAGCCTAGGGAGATTAGAGTATCGGTCGA”: the binding signal amounted to -0.184 log2 normalized intensity. In the case of “AGTGGTTTAAAAACTTATCTTGTGACCTTTGCCTAGGGAGATTAGAGTATCGGTCGA”, the binding signal stood at 6.81 log2 normalized intensity. As to “GTGCCCTCATAAGAGACTTTGCCCTTTTTTGCCTAGGGAGATTAGAGTATCGGTCGA”, the binding signal stood at 5.63 log2 normalized intensity. For the sequence “TGCCCTTTGTCCAGGGTGAGAGGGACCCTTGCCTAGGGAGATTAGAGTATCGGTCGA”, the binding signal is 2.41 log2 normalized intensity.

Take “CCCGCCTTTGACACAGGCGACCTTCGCTCGGCCTAGGGAGATTAGAGTATCGGTCGA”: the binding signal worked out at 5.17 log2 normalized intensity.

In the case of “TCCTCTCAAAGTCCACCCGGCCAGCAGATGGCCTAGGGAGATTAGAGTATCGGTCGA”, the binding signal worked out at 2.46 log2 normalized intensity. In the case of “CTCTCGTCACCTCCACCCACCCGTGCATCAGCCTAGGGAGATTAGAGTATCGGTCGA”, the binding signal is 4.68 log2 normalized intensity.

With “GGAGACCTGAAACTAGACCAAGAAGACTTTGCCTAGGGAGATTAGAGTATCGGTCGA”, the binding signal stood at -0.974 log2 normalized intensity. “GAATCTACAGAATTCTCATGGAGGACTTTGGCCTAGGGAGATTAGAGTATCGGTCGA”: the binding signal is 2.77 log2 normalized intensity.

“CAAAGTCCGCTTGCCTGAGGGTCATGACTAGCCTAGGGAGATTAGAGTATCGGTCGA”: the binding signal stood at 2.26 log2 normalized intensity. Consider “GTCACCACCTTTTTTGGCCTTTACCCCTTGGCCTAGGGAGATTAGAGTATCGGTCGA”, for which the binding signal was 4.8 log2 normalized intensity.

On to “TTTTAAAATAGATAAGTCCCTAAGAGGAATGCCTAGGGAGATTAGAGTATCGGTCGA”, for which the binding signal stood at -0.74 log2 normalized intensity. Turning to “TGAGTCTGGTGTTTCCCTGTTTGCTTCTGCGCCTAGGGAGATTAGAGTATCGGTCGA”, the binding signal was 0.819 log2 normalized intensity. As to “ATGACCTTTACCCCCATTTGGTAATGGGCCGCCTAGGGAGATTAGAGTATCGGTCGA”, the binding signal came to 4.83 log2 normalized intensity. As to “AGGGAGGGGAGAGGGGGTTAAAGGTTATTTGCCTAGGGAGATTAGAGTATCGGTCGA”, the binding signal worked out at 4.97 log2 normalized intensity. Consider “CTGAATAAAACAAACTCATTTTGATCTTTGGCCTAGGGAGATTAGAGTATCGGTCGA”, for which the binding signal stood at 2.24 log2 normalized intensity. To “GTAATGACATGCAGTATGGGGACTTTGGACGCCTAGGGAGATTAGAGTATCGGTCGA” belongs 5.99 log2 normalized intensity; to “TTTGCTCCAGTTCCCAATAATTTCCTTATCGCCTAGGGAGATTAGAGTATCGGTCGA”, -0.628 log2 normalized intensity; to “TGCAGTATGCCCCCCCACCCCACACACACAGCCTAGGGAGATTAGAGTATCGGTCGA”, 6.7 log2 normalized intensity. In the case of “TTCTGTCCTCTCAAAGTCCACCCGGCCAGCGCCTAGGGAGATTAGAGTATCGGTCGA”, the binding signal worked out at 4.04 log2 normalized intensity. Consider “ATCTAAGATTCCCCCTACCCTCAATATCTGGCCTAGGGAGATTAGAGTATCGGTCGA”, for which the binding signal is 4.35 log2 normalized intensity. As to “TTCTTTTTTTTTTTTTTTTTTTTTTGAGATGCCTAGGGAGATTAGAGTATCGGTCGA”, the binding signal is 3 log2 normalized intensity. In the case of “AAAGGGCAAAGGTCAGCTCATTCCCTAGGGGCCTAGGGAGATTAGAGTATCGGTCGA”, the binding signal is 6.27 log2 normalized intensity. As for “TTCCTGCATTAACATCAACATGGACTTTGAGCCTAGGGAGATTAGAGTATCGGTCGA”, the binding signal amounted to 8.62 log2 normalized intensity.

Consider “AAAAAAAAAAATTACTGACCCTTGCACTGTGCCTAGGGAGATTAGAGTATCGGTCGA”, for which the binding signal amounted to 4.58 log2 normalized intensity. As for “CACCTTTTTTGGCCTTTACCCCTTGAGTTTGCCTAGGGAGATTAGAGTATCGGTCGA”, the binding signal was found to be 3.93 log2 normalized intensity. For “TCCCCACTTATTACCGGTGTGACTTTGGTTGCCTAGGGAGATTAGAGTATCGGTCGA”, the binding signal was determined as 2.1 log2 normalized intensity. With “ATGCAAAGCCCTGGCTGACCTTTAGCCTGGGCCTAGGGAGATTAGAGTATCGGTCGA”, the binding signal amounted to 6.54 log2 normalized intensity. “CAAAGTTCAAGGTCCAGCCTACCCACCCACGCCTAGGGAGATTAGAGTATCGGTCGA”: the binding signal came out at 4.66 log2 normalized intensity. For the sequence “TGACCTTTGCATTCTTACCCAAGCCCCAAAGCCTAGGGAGATTAGAGTATCGGTCGA”, the binding signal amounted to 3.73 log2 normalized intensity.

As to “CTTTGGACTTTCAAAAGTTAAGGTCAAGACGCCTAGGGAGATTAGAGTATCGGTCGA”, the binding signal is 1.94 log2 normalized intensity.

With “AGAATGAGACCTGCTAGGCTGCATTCTCTGGCCTAGGGAGATTAGAGTATCGGTCGA”, the binding signal was -0.977 log2 normalized intensity. As to “ATGGTGGAGGGTCTTGCTTTGATGTTGATGGCCTAGGGAGATTAGAGTATCGGTCGA”, the binding signal stood at 1.58 log2 normalized intensity.

For “ACTTTGCCTTTTGGCTAAAGTCCAAATTCCGCCTAGGGAGATTAGAGTATCGGTCGA”, the binding signal worked out at 5.14 log2 normalized intensity. Turning to “TTGCACTGTGCTTTGTTTACTTAACCTTTGGCCTAGGGAGATTAGAGTATCGGTCGA”, the binding signal was 4.05 log2 normalized intensity. As to “ATCTAAGCTGGACTTTGAACTTCATGTGTGGCCTAGGGAGATTAGAGTATCGGTCGA”, the binding signal was determined as 7.91 log2 normalized intensity. “GTCCCAGTAGATAACTTCAAGGAGCTCGGCGCCTAGGGAGATTAGAGTATCGGTCGA”: the binding signal came out at -0.627 log2 normalized intensity.
